26 compounds from PubChem BioAssay (NCATS) can be followed below.

Values joined by “and” are separate entries in the source; they are usually repeats but may differ in a detail not shown here. Equal entries are not always repeated. Results filed as inconclusive are left out. Active and inactive are the calls of the source. Unless noted, the call rests on the fitted dose curve; in most records, active means well fitted curve in the direction sought with a large enough effect; inconclusive means small, poorly fitted or top-dose-only effect, or another doubt; inactive means no such curve, though single readings can be large; an effect the other way counts as inactive or inconclusive.

Assay [1] addresses Cytochrome P450 2C9 (Homo sapiens) (UniProt P11712). In words: Cytochrome P450 family 2 subfamily C member 9 (CYP2C9) small molecule antagonists: luciferase biochemical (cell-free) qHTS assay (AID 1645842; active means well fitted curve in the direction sought with a large enough effect in the repeat runs; an effect the other way counts as inactive or inconclusive; further: nearly all actives have a fitted effect of over 55% in size). Conditions: P450-Glo CYP2C9 enzyme assay, luciferin luminescence; series mostly up to 57.4 µM. The essentials:
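Luminescence, after 20 min with luciferin detection reagent, reflected CYP2C9 turnover during a 1 h NADPH-driven reaction at 37C. Enzyme-substrate mix contained 0.4% bovine serum albumin and was preincubated with compound 10 min at room temperature.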
A general note: Quantitative high-throughput screening tests each substance at several concentrations.

Assay [2] can be described thus: Primary qHTS for inhibitors of nuclear receptor binding SET domain protein 2 (NSD2) in an isogenic RCH-ACV NSD2 p.E1099K mutant (9B) (AID 1645876). Further: nearly all actives have a fitted effect of over 70% in size. To be noted: RCH-ACV NSD2 E1099K (9B) viability, CellTiter-Glo, 72 h; series mostly up to 44.9 µM.
Assay [3] in a line: Primary qHTS for inhibitors of nuclear receptor binding SET domain protein 2 (NSD2) in an RCH-ACV wild type WT cells (2C) (AID 1645877). Further: nearly all actives have a fitted effect of over 70% in size. Conditions: RCH-ACV (leukaemia line) NSD2 WT (2C) viability, CellTiter-Glo, 72 h; series mostly up to 44.9 µM.
Potency means the concentration at half of the fitted maximal effect.

Chain of Cytochrome P450 2C9 (Homo sapiens) (P11712 whole entry, looked up): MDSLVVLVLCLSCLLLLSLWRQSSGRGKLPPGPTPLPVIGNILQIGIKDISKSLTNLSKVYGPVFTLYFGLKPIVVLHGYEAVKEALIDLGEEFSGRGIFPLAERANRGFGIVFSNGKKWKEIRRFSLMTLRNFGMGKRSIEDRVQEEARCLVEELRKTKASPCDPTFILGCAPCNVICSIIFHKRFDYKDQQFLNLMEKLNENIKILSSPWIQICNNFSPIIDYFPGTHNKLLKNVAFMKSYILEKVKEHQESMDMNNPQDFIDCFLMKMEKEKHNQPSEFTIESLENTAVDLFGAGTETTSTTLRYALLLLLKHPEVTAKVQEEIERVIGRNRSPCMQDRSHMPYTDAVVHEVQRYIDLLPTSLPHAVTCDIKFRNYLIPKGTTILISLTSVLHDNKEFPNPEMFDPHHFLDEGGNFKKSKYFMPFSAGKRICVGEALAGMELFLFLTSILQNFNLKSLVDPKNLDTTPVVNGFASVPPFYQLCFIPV

For the compound `CC1(C)Oc2ncnc(N)c2N=C1c1ccc(C23CCC(CC(=O)O)(CC2)CC3)cc1`, the Potency result in assay [1], in assay [2] and in assay [3] was “inactive” each time.
`C=C(C)[C@@H]1CC=C(COC(=O)NC(=O)c2ncn3c(=O)n(C)nnc23)CC1`: the Potency entry in assay [1] and in assay [2] was “inactive” in each case.
For the compound `O=C(NCc1ccccc1)c1ccc2c(=O)n(-c3cccc(C(F)(F)F)c3)c(=S)[nH]c2c1`, the Potency in assay [1] is 10.7 µM (active). Also, the Potency result in assay [2] was “inactive”.
Turning to `CCCc1cc(C)[nH]c(=O)c1CNC(=O)c1cc(-c2ccc(N3CCN(C(C)C)CC3)nc2)cc2c1cnn2C(C)C`, the Potency in assay [1] is 10.7 µM (active); in assay [2] it was 11.5 µM (active) and 7.42 µM (active); in assay [3], 11.5 µM (active) and 5.25 µM (active).
Turning to `OC(CC1c2ccccc2-c2cncn21)C1CCCCC1` (stereo unspecified), the Potency in assay [1] was 2.68 µM (active); in assay [2], 23 µM (active).
With `CCOc1cc(C(C)(C)C)ccc1C1=N[C@@](C)(c2ccc(Cl)cc2)[C@@](C)(c2ccc(Cl)cc2)N1C(=O)N1CCN(CC(=O)N2CCOCC2)CC1`, the Potency in assay [1] is 21.3 µM (active); in assay [2], 1.03 µM (active); in assay [3] it was 1.03 µM (active).
Consider `CNc1nc(NCc2ccc(NS(C)(=O)=O)cc2Cl)cc(-c2ccccn2)n1`, for which the values for the Potency in assay [1], in assay [2] and in assay [3] were 2.68 µM (active), 11.5 µM (active) and 7.28 µM (active), respectively.
`Cc1cc(OCCCS(C)(=O)=O)cc(C)c1-c1cccc(COc2ccc3c(c2)OCC3CC(=O)O)c1` (stereo unspecified): the Potency entry in assay [1], in assay [2] and in assay [3] was “inactive” in each case.
Turning to `CC(C)[C@@H](c1ccc(C(F)(F)F)cc1CN(Cc1cc(C(F)(F)F)cc(C(F)(F)F)c1)c1nnn(C)n1)N1CCC(C(=O)O)CC1`, the values for the Potency in assay [1] and in assay [2] were 15.1 µM (active) and 25.8 µM (active), respectively.
The corresponding values for `CCO[C@H]1CN(C2CCC(O)(c3ccc4c(c3)OCO4)CC2)C[C@@H]1NC(=O)CNC(=O)c1cccc(C(F)(F)F)c1` (stereo partly specified) are 12 µM (active) and “inactive”.
The corresponding values for `CC(C)NC(=O)COc1cccc(-c2nc(Nc3ccc4[nH]ncc4c3)c3ccccc3n2)c1` are 0.19 µM (active) and 7.42 µM (active).
For the compound `O=c1cc(N2CCN(c3cccc(C(F)(F)F)c3)CC2)[nH]c(=O)n1C1CCCCC1`, in assay [1], the Potency is 3.01 µM (active). Further, in assay [2], the Potency entry is “inactive”.
On to `CCOC(=O)N1CCC(N2CCC[C@@H](NC(=O)c3ccccc3C)C2)CC1`, for which the Potency result in assay [1], in assay [2] and in assay [3] was “inactive” in each case.
Take `COc1ccc(NC(=O)c2ccc(-c3ccc(-c4nnc(C)o4)cc3C)cc2)cc1N1CCN(C)CC1`: the Potency in assay [1] is 19 µM (active); in assay [2] it was 20.5 µM (active); in assay [3] it was 10.3 µM (active).
Taken in the same sequence, the figures for `CCOC(=O)C1(CCOc2ccccc2)CCN(Cc2ccc(O)c(Cl)c2)CC1` were 6.01 µM (active), 23 µM (active) and 23 µM (active).
Taken in the same sequence, the figures for `CCCCCCOC(=O)/N=C(\N)c1ccc(NCc2nc3cc(C(=O)N(CCC(=O)OCC)c4ccccn4)ccc3n2C)cc1` were “inactive”, 20.5 µM (active) and 16.3 µM (active).
As for `Nc1ncnc2c1c(-c1ccc(Oc3ccccc3)cc1)nn2[C@@H]1CCCNC1`, the Potency entry in assay [1] is “inactive”. The figures for the Potency in assay [2] and in assay [3] were 1.63 µM (active) and 2.3 µM (active), respectively.
For the compound `CCC(C)CNCC(=O)N1CCc2sccc2C1COc1cccc(C)c1` (stereo unspecified), the results for the Potency in assay [1], in assay [2] and in assay [3] were 13.5 µM (active), 16.3 µM (active) and 20.5 µM (active), respectively.
The corresponding values for `N#Cc1cnc2c(Cl)cc(NCc3cn(CCN4CCCCCC4)nn3)cc2c1Nc1ccc(F)c(Cl)c1` are 3.38 µM (active), 20.5 µM (active) and 11.5 µM (active).
The corresponding values for `COC1CCN(c2cccc(-c3cc(NC(C)=O)nc(-n4nc(C)cc4C)n3)n2)CC1` are 10.7 µM (active), 20.5 µM (active) and 16.3 µM (active).
The corresponding values for `CC(C)c1noc(C2CCN(c3ncnc(Nc4ccc(S(C)(=O)=O)cc4F)c3[N+](=O)[O-])CC2)n1` are “inactive”, “inactive” and “inactive”.
As to `Cc1ccc(NC(=O)C(C)C)cc1C1CCN(Cc2ccc(Oc3ccc(F)c(F)c3)cc2)CC1`, the Potency in assay [1] was 9.52 µM (active); in assay [2], 12.9 µM (active); in assay [3], 9.16 µM (active).
The corresponding values for `CC(C)S(=O)(=O)c1ccc2nccc(Nc3ccc4scnc4c3)c2c1` are 6.74 µM (active), 9.34 µM (active) and 10.5 µM (active).
On to `C=CC(=O)Nc1ccc2ncnc(Nc3cccc(Br)c3)c2c1`, for which the Potency in assay [1] is 3.38 µM (active); in assay [2], 4.68 µM (active); in assay [3], 4.17 µM (active).
The corresponding values for `O=C(NCc1nc2ccccc2c(=O)n1-c1ccc(F)cc1)Nc1ccc(Cl)c(C(F)(F)F)c1` are 10.7 µM (active), 25.8 µM (active) and 23 µM (active).
The corresponding values for `Cc1nc(Nc2cnn(C3CCNCC3)c2)nc2c1N(C)C(=O)c1cc3ccccc3cc1N2C` are 1.07 µM (active), 5.15 µM (active) and 2.05 µM (active).
